We go through seven compounds from PubChem BioAssay.

The source made the active and inactive calls. Unless noted, no rule for the calls is given here.

Assay [1] in a line: compound effects on lung adenocarcinoma cell viability – A549, calcein-AM fluorescence, 48 h, basal, profiling panel (AID 1162). Also: test concentration not given here. The following applies: higher = more signal.
Assay [2] can be described thus: compound effects on differentiated 3T3-L1 adipocyte viability – cell-based, 3T3-L1 adipocytes, calcein-AM fluorescence, 48 h, basal, profiling panel (AID 1163). Also: test concentration not given here. Conditions: 3T3-L1 adipocytes viability, higher = more signal.
Assay [3] can be described thus: compound effects on hepatocellular carcinoma cell viability – HepG2, calcein-AM fluorescence, 48 h, basal, profiling panel (AID 1164). Also: test concentration not given here. Conditions: higher = more signal.
Assay [4] is described as follows: compound effects on multiple myeloma cell viability – MM1S, calcein-AM fluorescence, 48 h, basal, profiling panel (AID 1165). Also: test concentration not given here. Conditions: higher = more signal.
A short description of assay [5]: calcein-AM signal in unstimulated myeloma cells – cell-based, calcein-AM fluorescence, 48 h, PK04 Diversity Set, profiling panel (AID 1166).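 Also: cells grown under basal conditions without added stimulus; test concentration not given here.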 Conditions: RPMI8226 myeloma viability, higher = more signal.
A short description of assay [6]: JC-1 mitochondrial signal, unstimulated HepG2 cells – cell-based, JC-1 fluorescence, 24 h, 100 nL compound, profiling panel (AID 1167). Also: test concentration not given here. The following applies: HepG2 mitochondrial potential, higher = more signal.
The nature of assay [7]: JC-1 mitochondrial signal, unstimulated adipocytes – cell-based, JC-1 fluorescence, 3T3-L1 adipocytes, 24 h, 100 nL compound, profiling panel (AID 1168). Also: test concentration not given here. The following applies: JC-1 mitochondrial fluorescence, higher = more signal, called active from +8 up or from −8 down.
The nature of assay [8]: JC-1 mitochondrial signal, unstimulated myeloma cells – cell-based, JC-1 fluorescence, RPMI8226, 24 h, 100 nL compound, profiling panel (AID 1169). Also: test concentration not given here. The following applies: JC-1 mitochondrial potential fluorescence, higher = more signal.
Assay [9] in a line: JC-1 mitochondrial signal, unstimulated MM1S myeloma – cell-based, JC-1 fluorescence, 24 h, 100 nL compound, profiling panel (AID 1170). Also: test concentration not given here. Conditions: MM1S mitochondrial potential, higher = more signal.
Assay [10] is described as follows: resazurin metabolic signal in A549 cells – cell-based, resazurin fluorescence, 24 h, PK04 Diversity Set, profiling panel (AID 1171). Also: test concentration not given here. Conditions: A549 viability, higher = more signal, called active from +8 up or from −8 down.
Assay [11] in a line: resazurin metabolic signal in HepG2 cells – cell-based, resazurin fluorescence, 24 h, PK04 Diversity Set, profiling panel (AID 1172). Also: test concentration not given here. Conditions: HepG2 viability, higher = more signal.
The nature of assay [12]: budding yeast growth changes without added modifier – OD600, strain BY4716, 24 h, basal condition, primary screen (AID 1173). Conditions: S. cerevisiae BY4716 growth, OD600, 24 h; higher = more signal, called active from +8 up or from −8 down.
Assay [13] is described as follows: viability profiling in MM1S myeloma cells – cell-based, resazurin fluorescence, basal, 24 h, PK04 Diversity Set, profiling panel (AID 1174). Also: test concentration not given here. The following applies: higher = more signal, called active from +8 up or from −8 down. In general terms: Alamar Blue is a resazurin reagent that responds to reducing activity.
The target in assay [14] is Dihydroorotate dehydrogenase (quinone), mitochondrial (Plasmodium falciparum (isolate 3D7)) (UniProt Q08210). The assay is described as follows: inhibition of P. falciparum DHODH – biochemical, C-terminal His tag, absorbance 600 nm, primary screen (AID 1175).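 Also: recombinant parasite enzyme with a five histidine tag at its C terminus; test concentration not given here.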 Conditions: PfDHODH enzyme, DCIP absorbance 600 nm; higher = more signal, called active from +8 up or from −8 down.

A short description of assay [15]: inhibition of PAO1 biofilm formation – strain PAO1, LB-PBS medium, absorbance 600 nm, primary screen (AID 1176). Also: test concentration not given here. Conditions: P. aeruginosa PAO1 growth/biofilm, A600, 12 h; higher = more signal.
The nature of assay [16]: growth modulation of vineyard yeast isolate – strain RM11-1a, OD600, basal, 24 h, primary screen (AID 1177).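 Also: cultures grown under basal conditions with no added stressor; test concentration not given here.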 The following applies: S. cerevisiae RM11-1a growth, OD600, 24 h; higher = more signal, called active from +8 up or from −8 down.
The nature of assay [17]: growth of efflux-deficient E. coli DRC39 – strain DRC39, OD650, 24 h, E. coli filamentation inducers, primary screen (AID 1178).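 Also: growth measured as culture turbidity by optical density at 650 nm; test concentration not given here.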 Conditions: E. coli DRC39 acrAB, higher = more signal, called active from +8 up or from −8 down.
A short description of assay [18]: growth of efflux-deficient E. coli DRC39 – strain DRC39, OD650, 48 h, E. coli filamentation inducers, primary screen (AID 1179).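 Also: screen aims at cell division blockers that make cells filament.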 The following applies: E. coli DRC39 delta-acrAB growth, higher = more signal, called active from +8 up or from −8 down.
The nature of assay [19]: viability profiling in RPMI8226 myeloma cells – cell-based, resazurin fluorescence, basal, 24 h, PK04 Diversity Set, profiling panel (AID 1180).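 Also: RPMI8826 multiple myeloma cell line at 5000 cells per well; test concentration not given here.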 Conditions: higher = more signal.
In assay [20] the target is E3 ubiquitin-protein ligase XIAP (Homo sapiens) (UniProt P98170). The assay is described as follows: small molecules binding XIAP protein – biophysical, small-molecule microarray, fluorescence 635 nm, primary screen (AID 1181).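 Also: score merges 667 nm emission and signal to noise over triplicate slides.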 Conditions: higher = more signal.
Sequence of E3 ubiquitin-protein ligase XIAP (Homo sapiens) (P98170 whole entry, looked up): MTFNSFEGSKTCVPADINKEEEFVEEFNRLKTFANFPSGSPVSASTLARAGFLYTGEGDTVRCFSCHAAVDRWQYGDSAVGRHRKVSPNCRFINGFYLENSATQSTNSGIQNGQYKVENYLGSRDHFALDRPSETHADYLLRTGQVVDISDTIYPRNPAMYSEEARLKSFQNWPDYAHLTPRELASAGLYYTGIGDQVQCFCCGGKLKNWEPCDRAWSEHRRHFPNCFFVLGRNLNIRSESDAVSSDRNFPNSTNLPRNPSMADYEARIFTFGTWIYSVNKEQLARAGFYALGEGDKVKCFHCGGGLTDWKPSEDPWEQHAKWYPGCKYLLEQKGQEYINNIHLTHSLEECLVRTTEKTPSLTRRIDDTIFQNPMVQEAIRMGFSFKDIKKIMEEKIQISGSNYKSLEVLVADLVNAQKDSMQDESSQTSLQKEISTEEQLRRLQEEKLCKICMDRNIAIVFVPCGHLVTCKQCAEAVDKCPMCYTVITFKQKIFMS

Sequence of Dihydroorotate dehydrogenase (quinone), mitochondrial (Plasmodium falciparum (isolate 3D7)) (Q08210 whole entry, looked up): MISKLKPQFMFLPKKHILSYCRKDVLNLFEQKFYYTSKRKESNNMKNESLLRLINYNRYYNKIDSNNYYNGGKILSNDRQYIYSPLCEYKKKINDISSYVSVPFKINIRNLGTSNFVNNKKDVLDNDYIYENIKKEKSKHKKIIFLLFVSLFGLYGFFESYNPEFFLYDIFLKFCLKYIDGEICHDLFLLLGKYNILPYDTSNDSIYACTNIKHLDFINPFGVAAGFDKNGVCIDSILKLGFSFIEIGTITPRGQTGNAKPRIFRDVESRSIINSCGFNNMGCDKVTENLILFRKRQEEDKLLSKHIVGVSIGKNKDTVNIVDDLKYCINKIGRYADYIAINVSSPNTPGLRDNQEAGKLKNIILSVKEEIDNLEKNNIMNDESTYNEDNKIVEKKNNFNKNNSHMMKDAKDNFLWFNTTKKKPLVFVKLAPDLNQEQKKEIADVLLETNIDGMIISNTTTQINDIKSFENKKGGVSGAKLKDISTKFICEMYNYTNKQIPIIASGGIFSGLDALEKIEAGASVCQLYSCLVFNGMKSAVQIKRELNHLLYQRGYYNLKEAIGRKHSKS

Take `COc1ccc(NN2C(C(O)c3ccc(F)cc3)C=CC3C(=O)N(C4CCCCC4)C(=O)C32)cc1` (stereo not given): the z-score in assay [1] is -0.705; in assay [2], -0.17; in assay [3] it was -0.0716; in [4], -1.05; in [5], -1.08; in assay [6], -0.496. For the same compound, the z-score is -1.23 (inactive) in assay [7]; -0.169 in [8]; -0.191 in assay [9]; 0.227 (inactive) in assay [10]; -0.598 in assay [11]; 0.0789 (inactive) in assay [12]. In addition, the z-score in [13] was -0.209 (inactive); in assay [15], 1.68 (inactive); in [16], 0.816 (inactive); in [17], -0.385 (inactive); in assay [18] it was -0.0595 (inactive); in assay [19], -0.352. Further, the composite z-score in [14] was -0.328 (inactive); in assay [20] it was -0.0726.
For `Cc1ccc(S(=O)(=O)N2[C@@H](c3ccccc3)C(C(=O)O)=C[C@H]2C(C)(C)C)cc1`, the z-score in [1] was -0.756; in assay [2], -0.625; in assay [3], -0.558; in assay [4], 0.611; in assay [5], -0.711; in [6], -0.747. Also, the z-score in [7] was -0.465 (inactive); in assay [8], -0.369; in assay [9] it was -0.953; in [10] it was -1.11 (inactive); in [11] it was -0.809; in assay [12] it was -0.535 (inactive). Besides, the z-score in assay [13] is -0.912 (inactive); in assay [15] it was 0.257 (inactive); in assay [16], -1.13 (inactive); in assay [17], -0.773 (inactive); in assay [18], -0.0408 (inactive); in assay [19], -2.03. Also, the results for the composite z-score in [14] and in [20] were 0.0392 (inactive) and -0.18, respectively.
Take `COC(=O)[C@]1(Cc2ccccc2N=[N+]=[N-])N=C(c2ccc(OCCCO)cc2)O[C@@H]1c1ccccc1CN=[N+]=[N-]`: the z-score in assay [1] is -3.36; in assay [2], -0.677; in assay [3], -5.59; in assay [4] it was -3.59; in assay [5], -3.98; in assay [6] it was -1.76. Further, the z-score is -1.07 (inactive) in assay [7]; -1.16 in assay [8]; -2.61 in assay [9]; -2.26 (inactive) in assay [10]; -4.43 in [11]; 1.24 (inactive) in assay [12]. In addition, the z-score was -8.15 (active) in assay [13]; 1.16 (inactive) in [15]; 1.94 (inactive) in assay [16]; -0.307 (inactive) in assay [17]; -0.609 (inactive) in assay [18]; -7.07 in assay [19]. Besides, the composite z-score is 1.71 (inactive) in assay [14] and -0.0277 in assay [20].
For `CC(C)c1ccc(NN2C(C(O)C3=C[C@H]4C[C@@H](C3)C4(C)C)C=CC3C(=O)N(c4ccccc4)C(=O)C32)cc1` (stereo not given in full), the z-score in assay [1] was 0.0464; in assay [2] it was -0.395; in [3] it was 0.165; in assay [4] it was -1.16; in [5], -1.04; in assay [6] it was -2.56. Moreover, the z-score was -0.401 (inactive) in [7]; -0.366 in assay [8]; 0.758 in assay [9]; -0.186 (inactive) in [10]; -1.11 in assay [11]; -1.8 (inactive) in assay [12]. For the same compound, the z-score in assay [13] was 0.32 (inactive); in assay [15] it was 0.863 (inactive); in assay [16] it was 0.786 (inactive); in [17] it was -0.326 (inactive); in assay [18], -0.629 (inactive); in [19], 0.319. The composite z-score in assay [14] is 0.0752 (inactive); in [20] it was 0.339.
As for `COc1cccc(C)c1NC(=O)O[C@H]1[C@H](OC(=O)Nc2ccc3c(c2)OCO3)[C@H](OC(=O)Nc2ccc3c(c2)OCO3)[C@@H](OC)O[C@@H]1CO`, the z-score in [1] was -0.934; in [2] it was 0.372; in assay [3], -0.997; in assay [4], -1.62; in assay [5] it was -1.82; in assay [6], -0.514. For the same compound, the z-score is 0.308 (inactive) in assay [7]; -0.136 in assay [8]; -0.724 in assay [9]; -0.654 (inactive) in assay [10]; -0.73 in [11]; 1.27 (inactive) in [12]. Further, the z-score is -0.494 (inactive) in [13]; 0.606 (inactive) in assay [15]; 1.6 (inactive) in assay [16]; 0.84 (inactive) in [17]; -0.0834 (inactive) in assay [18]; -0.708 in assay [19]. Further, the figures for the composite z-score in assay [14] and in assay [20] were -0.713 (inactive) and 1.64, respectively.
For the compound `CCCCN1CC=CC23O[C@@H]4/C=C\CCCOC(=O)C4[C@H]2C(=O)N(CCCCCCO)[C@@H]3C1=O` (stereo not given in full), the z-score in assay [1] is -0.0075; in assay [2], 1.61; in assay [3], 0.331; in assay [4], 1.42; in assay [5] it was 0.88; in assay [6], 0.608. Moreover, the z-score in assay [7] was 1.38 (inactive); in [8], 0.16; in assay [9], -1.05; in [10], 0.851 (inactive); in assay [11], 0.646; in assay [12], -0.556 (inactive). Also, the z-score is 1.21 (inactive) in assay [13]; 0.454 (inactive) in assay [15]; -0.874 (inactive) in [16]; 0.564 (inactive) in [17]; 0.924 (inactive) in [18]; 0.983 in assay [19]. Besides, the composite z-score in assay [14] was -1.97 (inactive); in [20], -0.159.
Consider `CCCC1(C(=O)OC)C=C2C(=C(C(C)C)C(=O)C2C)CN1` (stereo not given), for which the z-score in [1] was -1.47; in assay [2], 0.273; in [3], -0.0319; in assay [4], 0.313; in assay [5], -0.316; in assay [6] it was -1.45. The z-score is -1.43 (inactive) in [7]; -0.613 in assay [8]; -0.458 in assay [9]; -0.898 (inactive) in [10]; -0.964 in assay [11]; 1.67 (inactive) in assay [12]. Besides, the z-score in [13] is -1.13 (inactive); in assay [15], 0.495 (inactive); in [16] it was 0.391 (inactive); in [17], -0.314 (inactive); in assay [18], 0.0752 (inactive); in assay [19], -1.44. The composite z-score was -1.05 (inactive) in assay [14] and 0.227 in assay [20].
